PubChem BioAssay AID463173 (ICCB-Longwood Screening Facility, Harvard Medical School, 2010)
The whole screen tested about 52,000 compounds, of which about 4,300 (8.3%) were called active. The full list was thinned out, with actives kept by preference. A number with no mark means an inactive call. Rule as the data show it: active = survival mostly below about 52% (no sharp cut-off); inactive = mostly above about 56%.

tested on: DeltatarO mutant; experiment: S. aureus survival, RN4220 and DeltatarO strains – OD600, teichoic acid synthesis inhibitors, primary screen (AID 463173); conditions: S. aureus RN4220 wild type/DeltatarO growth, OD600, 18 h, active compounds read low, screened at 18.75 µg/mL (by protocol)

Structure (SMILES) | survival
Cc1cccc(OCC(=O)Nc2cccc(-c3nc4ccccc4s3)c2)c1 | 7% (active)
Cc1cc(C)c2nc(N(Cc3cccnc3)C(=O)CCS(=O)(=O)c3ccccc3)sc2c1 | 83%
CCOc1ccc(C(=O)NCCc2sc(-c3ccc(C)cc3)nc2C)cc1 | -1% (active)
COc1ccc(C(=O)NCCSc2c[nH]c3ccccc23)cc1OC | 76%
COc1ccc(NCc2nnc3n2CCCCC3)c(OC)c1 | 100%
COc1ccc(S(=O)(=O)N2CCC(Oc3ccc(-n4cnnn4)cc3)CC2)cc1 | 90%
COc1ccc(NC(=O)CCCN2C(=O)COc3ccc(C)cc32)cc1OC | 119%
CCCCn1c(SCC(=O)Nc2ccc(OCC)cc2)nc2ccsc2c1=O | 130%
COc1cc(NC(=O)CSc2ccc(-c3sc(C)nc3C)nn2)cc(OC)c1 | 6% (active)
COc1cc(/C=C(\C#N)c2nc3ccc(C)cc3[nH]2)ccc1OCc1ccc(C)cc1 | 59%
CCCS(=O)(=O)NCCc1sc2nc(-c3ccc(F)cc3)nn2c1C | 76%
O=C1CSC2(C(=O)N(Cc3ccccc3F)c3ccccc32)N1c1cccc(C(F)(F)F)c1 (stereo not given) | 87%
CCC(C)Cn1c(/C=C/c2ccccc2)nc2ccccc21 (stereo not given) | -1% (active)
COc1ccc(S(=O)(=O)N2CCC(c3nnnn3-c3ccccc3)CC2)cc1OC | 80%
Cc1cc(C)cc(NC(=O)C(=O)NCC(c2cccnc2)N2CCOCC2)c1 (stereo not given) | 107%
Cc1ccccc1-c1noc(-c2ccc(NCc3cccnc3)c([N+](=O)[O-])c2)n1 | 98%
Cc1nc(N2CCOCC2)c2c(C(=O)N3CCN(c4ccc(Cl)cc4)CC3)c(C)oc2n1 | 92%
O=C(CC1C(=O)N(c2ccccc2)C(=O)N1CCC1=CCCCC1)Nc1ccc(F)cc1 (stereo not given) | 48%
COc1cccc(CNC(=O)c2ccc3c(=O)n4nc(Nc5ccccc5)sc4nc3c2)c1 | 88%
O=c1c2cn[nH]c2nc(SCc2c(F)cccc2F)n1-c1ccc(Cl)cc1 | 91%
CCOC(=O)C1CCCN(C(=O)c2cc3c(=O)n(C)c4ccccc4c3s2)C1 (stereo not given) | 44% (active)
COc1ccc(Cn2cc(S(=O)(=O)c3ccc(Cl)cc3)c(=O)c3cc4c(cc32)OCO4)cc1 | 58%
CN(Cc1ccccc1)c1ccc(-c2nc(-c3ccco3)no2)cc1[N+](=O)[O-] | 52%
CN(C)c1ccc(-c2nc3ccc(Cl)cn3c2Nc2ccc3c(c2)OCCO3)cc1 | 143%

Structure (SMILES) | survival
Cc1ccc(-c2ccc(=O)n(CC(=O)Nc3cccc(C#N)c3)n2)cc1 | 112%
COc1ccc2oc(-c3cccc(NC(=O)c4cc([N+](=O)[O-])ccc4N4CCOCC4)c3)nc2c1 | 49%
Fc1ccccc1Nc1c2c(nc3ccccc13)CCC2 | 95%
CCOc1ccc(-n2cc(C(=O)Nc3ccccc3OCC)c3cc(OC)c(OC)cc3c2=O)cc1 | 61%
Cc1ccc(CNC(=O)c2oc3ccc(S(=O)(=O)N4CCC(C)CC4)cc3c2C)cc1 | 57%
CCc1ccc(C2N=C(N)Nc3nc4ccccc4n32)cc1 (stereo not given) | 137%
COc1cccc(N2CCN(C(=O)c3nn(C)c4c3CSc3ccc(C)cc3-4)CC2)c1 | 117%
O=C(NC1CCCC1)c1ccc2c(=O)n(Cc3ccccc3)c(SCc3cccc(F)c3)nc2c1 | 72%
CCCOC(=O)c1cccc(Nc2nc(CCC)cc(=O)[nH]2)c1 | 10% (active)
CN(C)c1ccc(/C=C/C=c2\sc3nc4ccccc4n3c2=O)cc1 | 102%
Cc1ccc(CCNc2ncnc3onc(-c4ccc(F)cc4)c23)cc1 | 83%
COCCNC(=O)C1CCN(Cc2cc3ccccc3n2Cc2ccc(C)cc2)CC1 | 99%
CCc1ccc(CNC(=O)c2cc3c(=O)n(Cc4cccs4)ccc3nc2C)cc1 | 32% (active)
CCOC(=O)c1c(NC(C)=O)sc2c(NC(C)=O)cccc12 | 69%
CCc1ccc(CNC(=O)c2ccc(NC(=O)N3CC(C)Sc4ccccc43)cc2)cc1 (stereo not given) | 64%
c1ccc(Cn2ncc3c(N4CCCCC4)ncnc32)cc1 | 77%
COc1cccc(C(c2sc3nc(-c4ccco4)nn3c2O)N2CCC(C)CC2)c1 (stereo not given) | 78%
OC(COc1ccc(Cl)cc1Cl)CN1CCCCC1 (stereo not given) | 70%
COC(=O)C1CC(=O)N(c2ccccc2)C1 (stereo not given) | 72%
CCOC(=O)CN1N=NC2C(=O)N(c3ccccc3)C(=O)C21 (stereo not given) | 92%
CCCn1ccc2c(OCC(=O)Nc3ccc(C(F)(F)F)cc3)cccc2c1=O | 75%
Cc1c(NC(=O)c2cc(-c3cccc(O)c3)on2)c(=O)n(-c2ccccc2)n1C | 56%
CCC(=O)Nc1ccccc1-c1nc2ccccc2n(CC(=O)c2ccc(C)cc2)c1=O | 50%
N#C/C(=C/c1cccs1)C(N)=S | 99%

Structure (SMILES) | survival
O=C(CNC(=O)c1ccc(Cl)cc1)OCc1cc(=O)n2ccsc2n1 | 72%
COc1ccc(-c2cc(C)no2)cc1S(=O)(=O)N1CCOc2ccc(Cl)cc21 | 92%
CCCc1nc2sc3c(N4CCCCC4)ncnc3c2c2c1CCCC2 | 12% (active)
Oc1ccc(-c2cccc(-c3ccc(O)cc3)c2)cc1 | 27% (active)
CCCn1c(NCc2ccccc2C)nc2ccccc21 | 108%
CCOc1ccc(C(=O)N2CCN(c3ccccc3)CC2)cc1 | 78%
O=S1(=O)CCC(NCc2ccccc2)C1 (stereo not given) | 89%
Cc1nc(SCC(=O)Nc2ccc(C)c(Cl)c2)cc(-c2ccccc2)n1 | 46%
CCOC(=O)c1cc(-c2ccccc2)n(CCC(=O)Nc2cc(C)cc(C)c2)c1C | 99%
CC(C)Oc1ccccc1NC(=O)CSc1nccn1C | 60%
COc1ccc(NC(=O)c2sc3nc4c(cc3c2N)CCCCCC4)c(OC)c1 | 62%
COc1cccc(C2C=C(c3ccc(C)cc3)Nc3c(C(=O)Nc4ccc(F)cc4)cnn32)c1OC (stereo not given) | 0% (active)
CCN(C(=O)CSc1nc2ccccc2n1Cc1ccc(F)cc1Cl)c1ccccc1 | 77%
Cc1nn2cc(-c3ccc(OC(C)C)cc3)nc2s1 | 84%
CCCc1cc(N2CCN(c3ccc(OC)cc3)CC2)n2cnnc2n1 | 71%
CCN(CC)C(=O)/C(=C\c1ccc(OC)c(OC)c1)n1ccccc1=O | 103%
COc1ccc(-c2noc(-c3ccc(NCc4ccco4)c([N+](=O)[O-])c3)n2)cc1OC | 43% (active)
COc1ccc(-c2cc(C(F)(F)F)nc(SCCC(=O)Nc3ccc(OC)c(OC)c3)n2)cc1 | 40% (active)
CCc1cccc(CC)c1-n1nnc2c(sc3nc(C)cc(C)c32)c1=O | 83%
c1ccc(Nc2c(-c3c[nH]c4ccccc34)nc3ccccn23)cc1 | 54% (active)
COCCCNC(=O)c1ccc(Cn2c(=O)c3ccccc3n(Cc3ccc(Cl)cc3)c2=O)cc1 | 89%
Cc1ccc(OCC(=O)Nc2nnc(SCc3cc(=O)n4cc(C)ccc4n3)s2)cc1 | 6% (active)
CSc1ccc(CCNC(=O)CCn2c(=O)c3cccn3c3cccnc32)cc1 | 90%
COc1ccccc1CNc1ncnc2c1c(-c1ccccc1)cn2-c1ccc(Br)cc1 | 80%

Structure (SMILES) | survival
COC(=O)C(Cc1c[nH]c2ccccc12)NC(=O)COc1ccc(Cl)cc1Cl (stereo not given) | 46%
COc1cc(OC)c(NS(=O)(=O)c2c(C(=O)N3CCC(C)CC3)c(C)n(C)c2C)cc1Cl | 17% (active)
Cc1ccc(OC(=O)c2cc(-c3ccccc3)nc3ccc(C)cc23)cc1 | 49% (active)
COc1cccc(NC(=O)CCc2c(C)nc3nc(CNC(=O)c4cccc(F)c4)nn3c2C)c1 | 76%
c1ccc(N2CCN(c3ncnc4c3nc3n4CCCCC3)CC2)cc1 | 89%
CCOC(=O)c1cc2c(=O)n3ccccc3nc2n(CCCOC)c1=NC(=O)C(C)Oc1ccccc1 (stereo not given) | 48% (active)
Cc1cccc(NC(=O)C(=O)NCCc2sc(-c3ccccc3)nc2C)c1C | 79%
CCOc1c(Cl)cc(CNc2ccc3[nH]c(=O)[nH]c3c2)cc1OC | 95%
O=C(NCCc1ccccc1)C1CCN(c2ncnc3c2nc2n3CCCCC2)CC1 | -2% (active)
Cc1ccc2cccc(NC(=O)C(C)Oc3ccc(C)c(C)c3)c2n1 (stereo not given) | 56%
COCCCNC(=O)c1ccc(Cn2c(=O)c3cccn3c3cccnc32)cc1 | 70%
Cc1nn(CCCC(=O)NCc2ccccc2)c(=O)c2cc3sccc3n12 | 76%
COc1cc(NS(=O)(=O)c2ccc(NC(=O)c3ccc(Cl)cc3Cl)cc2)nc(OC)n1 | 98%
CCc1cccc(NC(=O)Cn2nc(CC)n3c(cc4cc(C)ccc43)c2=O)c1 | 56%
Cc1cccc(NC(=O)c2c(NC(=O)c3cccs3)sc3c2CCC(C)C3)c1 (stereo not given) | 60%
CCC(C(=O)N1CCN(c2cc(Cl)ccc2C)CC1)n1nc(C)n2c(cc3occc32)c1=O (stereo not given) | 69%
CCOC(=O)c1c(S(=O)(=O)NCC(=O)NCc2ccccc2Cl)c(C)n(C)c1C | 97%
Cc1cccc(C)c1NC(=O)Cn1cc(C(=O)C2CC2)c2ccccc21 | 67%
COC(=O)c1ccc(NC(=O)c2cc3cc(C)ccc3n2C)cc1 | 66%
Cc1ccc2cccc(NC(=O)c3ccc(-c4cccc([N+](=O)[O-])c4)o3)c2n1 | 67%
CCCCOC(=O)c1ccc(NC(=O)c2ccc3c(c2)CCN3S(=O)(=O)c2ccccc2)cc1 | 57%
COc1ccc(-c2onc(C)c2C)cc1S(=O)(=O)N1CCN(c2ccc(Cl)cc2)CC1 | 64%
CCCCSc1nnc2c(n1)OC(C)N(C(C)=O)c1ccccc1-2 (stereo not given) | 154%
